Rab9 promoter act: qHTS Assay for Rab9 Promoter Activators; Huh7 Rab9 promoter-luciferase reporter, luminescence, 24 h; Potency, µM (series often up to 9.22 µM), most hits filed as activators; 2.8% of 320,000 active; also: nearly all actives have a fitted effect of over 60% in size
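Rab9 promoter-driven luciferase in stably transfected Huh7 cells; 1500 cells/well rested 2 h, exposed to compound in DMSO for 24 h at 37 °C, 5% CO2. Luminescence read 10 min after adding luciferase reagent at ambient temperature.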
NPC1 prom act: qHTS Assay for NPC1 Promoter Activators. Huh7 NPC1 promoter luciferase reporter, 24 h. Potency, µM (doses to about 9.22 µM), usual class: activators. 2.4% of 320,000 active; also: nearly all actives have a fitted effect of over 60% in size
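Compounds in DMSO were transferred onto Huh7 NPC1-luciferase reporter cells pre-incubated 2 h; after 24 h at 37 °C, Amplite reagent was dispensed and luminescence recorded 10 min later.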
SMN2 splice up: qHTS Assay for Enhancers of SMN2 Splice Variant Expression | HEK293 SMN2-luciferase splicing reporter, luminescence, 30-36 h | Potency, µM (top dose mostly 46.1 µM), most hits filed as activators | 2.8% of 210,000 active | AID 1458, 2008; also: nearly all actives have a fitted effect of over 55% in size
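HEK293 cells carry an SMN2 minigene-luciferase reporter in which exon 7 inclusion puts luciferase in frame. Cells were seeded at 2000 cells/well, attached for 10-12 hours, then exposed to compounds for 30-36 hours at 37C before ONE-Glo luminescence.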
FLuc counter: qHTS profiling assay for firefly luciferase inhibitor/activator using purifed enzyme and Km concentrations of substrates (counterscreen for miR-21 project); Luciferin 4-monooxygenase (Photinus pyralis), P08659; purified FLuc, Km substrates, luminescence inhibition; 6.9% of 360,000 active; Potency, µM (top dose mostly 57.5 µM), most hits filed as inhibitors; also: nearly all actives have a fitted effect of over 55% in size
Target sequence (P08659 whole entry, looked up): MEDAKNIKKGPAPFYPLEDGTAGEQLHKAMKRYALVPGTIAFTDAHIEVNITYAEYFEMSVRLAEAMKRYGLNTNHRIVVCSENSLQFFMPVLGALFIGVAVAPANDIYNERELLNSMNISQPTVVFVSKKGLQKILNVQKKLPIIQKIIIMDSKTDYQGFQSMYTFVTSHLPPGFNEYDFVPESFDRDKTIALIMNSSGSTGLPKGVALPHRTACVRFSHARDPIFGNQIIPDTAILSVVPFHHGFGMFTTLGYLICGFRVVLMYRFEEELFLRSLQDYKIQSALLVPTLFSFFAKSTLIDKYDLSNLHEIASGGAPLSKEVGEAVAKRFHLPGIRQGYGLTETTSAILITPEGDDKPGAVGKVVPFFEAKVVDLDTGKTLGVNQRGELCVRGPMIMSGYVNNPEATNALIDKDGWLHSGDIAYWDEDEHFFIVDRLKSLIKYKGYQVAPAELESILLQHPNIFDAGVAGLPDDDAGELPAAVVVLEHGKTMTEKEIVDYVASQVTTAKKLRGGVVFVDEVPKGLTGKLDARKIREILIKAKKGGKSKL
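Biochemical qHTS of compounds, final roughly 60 µM downward over six points, against 10 nM purified firefly luciferase using Km concentrations of substrates (10 uM D-luciferin, 10 uM ATP) in Tris acetate pH 7.5 buffer; luminescence output.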
ELG1 genotox: qHTS screen for small molecules that induce genotoxicity in human embryonic kidney (HEK293T) cells expressing luciferase-tagged ELG1 | HEK293T ELG1-luciferase reporter, luminescence, 16 h | Potency, µM (top dose mostly 46 µM), most hits filed as activators | 1.3% of 330,000 active | AID 504466, 2011; also: nearly all actives have a fitted effect of over 60% in size
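HEK293T cells expressing luciferase-tagged ELG1 were treated with compound or DMSO for 16 hr at 37°C. Luciferase activity was then read after 30 min with ONE-Glo at room temperature; rising signal flags genetic stress.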
Hits are given with their value; – = inactive; ? = inconclusive; · = no result given; [ ] = dose if it differs, or a comment. Sampled rows, rich in hits. Any-hit rate of the full collection: about 7.4%. Calls follow the shape of the dose curve; as a rule, active = well fitted curve in the direction sought with a large enough effect; inconclusive = small, poorly fitted or top-dose-only effect, or another doubt; inactive = no such curve, though single readings can be large; an effect the other way counts as inactive or inconclusive.

SMILES	Rab9 promoter act	NPC1 prom act	SMN2 splice up	FLuc counter	ELG1 genotox
COc1ccccc1Nc1nc(NCCO)c2ccccc2n1	–	–	–	?	–
CCc1cc2c(=O)oc(-c3ccc(F)cc3)nc2s1	–	–	·	4.8µM	–
CC(=O)c1c(C)[nH]c(C(=O)Nc2ccc3c(c2)OCCO3)c1C	1.3µM	1.8µM	5.6µM	4.8µM	?
CCn1c(=O)cc(SCC(=O)N2CCN(C)CC2)c2ccccc21	–	–	?	–	?
Cc1ccc(N2C(=O)c3ccccc3C2C(=O)c2ccc(O)cc2O)cc1 (configuration not stated)	–	–	?	–	–
Cc1nc(SCC(=O)O)c2oc3ccccc3c2n1	–	–	–	?	–
CC1Sc2ccc(S(=O)(=O)CCC(=O)N(C)Cc3ccccc3)cc2NC1=O (configuration not stated)	–	–	·	–	–
CCCCc1ccc(-n2nnnc2SCC(=O)Nc2cc(OC)c([N+](=O)[O-])cc2C)cc1	–	–	–	–	–
CCOc1ccc(NC(=O)N(Cc2ccc(CC)cc2)Cc2cn[nH]c2-c2ccc(OC)cc2)cc1	·	·	·	–	·
COCC(C)n1c(C)cc(C(=O)Cn2nc(C(=O)O)c3ccccc3c2=O)c1C (configuration not stated)	–	–	–	7.6µM	?
C=C1C=C(C(F)F)n2ncc(C(=O)NCCc3ccccc3Cl)c2N1	·	·	·	–	·
O=C1C2CCCN2C(=O)N1CCCN1CCN(c2cccc(Br)c2)CC1 (configuration not stated)	–	–	·	–	–
Cc1ccc2nc(SCC(=O)N3CCOCC3)[nH]c2c1	1.6µM	2.5µM	?	6.7µM	9.2µM
Cc1ccc(/C=N/NC(=O)CC(=O)NCc2cccnc2)cc1	–	–	–	–	–
COc1cc(OC)c(N(C)C(=O)c2sc3nc4n(c(=O)c3c2C)CCCCC4)cc1Cl	·	·	·	–	·
CCOc1ccc(-c2nnc(SCC(=O)Nc3cccc(Cl)c3C)o2)cc1	·	·	·	13.5µM	·
CCOc1ccc(S(=O)(=O)Nc2cccc(C(=O)N3CCN(C(C)=O)CC3)c2)cc1	–	–	·	–	–
O=C(CN1CCc2ccccc2C1)Nc1ccc(Br)cc1	–	–	–	?	–
CC1CCN(c2oc(-c3ccccc3Cl)nc2C#N)CC1	?	?	·	10.7µM	?
CCOc1ccccc1N1CCN(S(=O)(=O)c2cc(C)ccc2OC)CC1	2.51µM	?	·	16.9µM	?
Cc1nnc(NC(=O)c2ccncc2)s1	–	–	–	–	–
Cn1sc(NC(=O)c2ccccc2Cl)nc1=O	–	–	?	19µM	–
COc1ccc(OCCSc2nc(N)cc(=O)[nH]2)cc1	–	–	·	–	–
CCOc1ccc(CCNC(=O)COC(=O)CNS(=O)(=O)c2ccc(NC(C)=O)cc2)cc1OCC	–	–	·	–	–
CCn1c(NCc2cccs2)nc2ccccc21	–	–	?	–	–
SMILES	Rab9 promoter act	NPC1 prom act	SMN2 splice up	FLuc counter	ELG1 genotox
O=C1CN(C(=O)COC(=O)CCC(=O)c2ccc(Cl)cc2)c2ccccc2N1	·	·	·	·	–
CCOc1ccc(-c2nc(CSCC(=O)NCC3CCCO3)c(C)o2)cc1 (configuration not stated)	–	–	·	17µM	–[9.26 µM]
Cc1[nH]c2ccccc2c1/C=C(\C#N)C(=O)NC1CC1	?	?	·	17µM	?
Cc1ccc(Nc2c(-c3c[nH]c4ccccc34)nc3cc(C)ccn23)cc1	·	·	14µM	–	·
O=C(NCC1COc2ccccc2O1)c1ccc(Cl)cc1 (configuration not stated)	2.5µM	3.5µM	14µM	7.6µM	12µM
O=C(NC1CCCCCCC1)c1cccc(Cl)c1	?	?	·	15µM	?
COC(=O)Cn1cc(/C=C/c2cc[n+](C)cc2)c2ccccc21	–	–	·	–	–
O=C(N/N=C/c1cccc2cccnc12)c1ccccc1O	–	–	·	7.6µM	21µM
Cc1ccc(-n2c(C)cc(C(=O)Cn3nc(C(=O)O)c4ccccc4c3=O)c2C)cc1	–	–	·	5.4µM	–
O=C(CCc1nc2ccccc2s1)c1ccccc1	?	–	–	15.1µM	–

Screening results from PubChem.
